Screening data deposited in PubChem by several laboratories.
Rv3671c protease = Rv3671c serine protease inhibitors, primary screen, biochemical, fluorescence polarization, M. tuberculosis H37Rv; P9WHR9; inhibition, % at 5.96 µM; hit rate 0.048% among 320,000; in the data active means inhibition above about 38%;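 further: extracellular domain of Rv3671c used as enzyme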
FBA Mtb inh = Mtb FBA enzyme inhibitors, primary screen, biochemical, fluorescence, strain H37Rv; purified M. tuberculosis FBA, fluorescence read-out; inhibition, % at 1 µM; hit rate 2.3% among 360,000; AID 588726, 2011
Target sequence (P9WQA3 whole entry, looked up): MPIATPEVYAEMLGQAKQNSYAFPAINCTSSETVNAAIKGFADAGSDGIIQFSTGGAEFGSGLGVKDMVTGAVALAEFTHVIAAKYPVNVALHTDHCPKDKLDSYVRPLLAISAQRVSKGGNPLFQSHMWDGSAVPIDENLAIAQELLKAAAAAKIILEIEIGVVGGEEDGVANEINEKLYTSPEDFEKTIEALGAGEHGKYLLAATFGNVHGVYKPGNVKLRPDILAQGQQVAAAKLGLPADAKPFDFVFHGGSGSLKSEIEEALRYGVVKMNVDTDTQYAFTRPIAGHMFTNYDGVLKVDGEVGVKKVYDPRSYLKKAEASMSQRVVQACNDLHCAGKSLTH
GDH-TPI counter-1 = GDH-TPI coupling enzyme inhibitors, primary screen, artefact control for M. tuberculosis FBA inhibitor project, biochemical, absorbance, full deck; GDH-TPI coupled enzyme counterscreen, NADH absorbance; inhibition, % at 4.8 µM; hit rate 1.2% among 360,000; AID 588335, 2011; in the data active means inhibition above about 30%
Mtb UGM inh = M. tuberculosis UGM enzyme inhibitors, primary screen, biochemical, fluorescence polarization, single point; UDP-galactopyranose mutase (Mycobacterium tuberculosis (strain ATCC 25618 / H37Rv)), …; purified UGM, fluorescence polarization probe displacement; inhibition, % at 10 µM; hit rate 0.06% among 320,000; AID 504406, 2011; in the data active means inhibition above about 10%, passing the limit was not always enough
Mtb bLac sens = beta-lactam sensitization of Mtb H37Rv, H37Rv. M. tuberculosis H37Rv growth with meropenem, percent inhibition. inhibition, % at 25 µM. hit rate 0.27% among 330,000. AID 434955, 2010; call rule not given here;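 further: growth measured after seven days incubation then overnight dye step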
FadD28 binding = inhibitors of FadD28 bisubstrate probe binding, primary screen, biochemical, fluorescence polarization, single point. inhibition, % at 12.5 µM. hit rate 0.22% among 360,000. AID 588549, 2011; in the data active means inhibition above about 8.5%, passing the limit was not always enough
Mtb FBA confirm = M. tuberculosis aldolase blockers, biochemical, fluorescence, strain H37Rv, confirmation | purified M. tuberculosis FBA, fluorescence read-out | hit rate 78% among 5,600 | shares compounds with FBA Mtb inh | inhibition, % at 1 µM
GDH-TPI counter-2 = GDH-TPI coupling enzyme inhibitors, artefact control for M. tuberculosis FBA inhibitor project, biochemical, fluorescence, high throughput. shares compounds with FBA Mtb inh. GDH-TPI coupled enzyme counterscreen. inhibition, % at 1 µM. hit rate 81% among 5,600. AID 652141, 2013; in the data active means inhibition above about 10%
GDH-TPI DR = GDH-TPI coupling enzyme inhibitors, dose response, artefact control for M. tuberculosis FBA inhibitor project, biochemical, fluorescence, IC50 | shares compounds with FBA Mtb inh | GDH-TPI coupled enzyme assay, artifact counterscreen | IC50, µM | AID 652145, 2013 | hit rate 79% among 170; call rule not given here
A number is an active result; i = inactive; ? = inconclusive; nt = not tested or not shown; + = active, no number. The list is not random: actives were taken first. Their share in the collection is about 3.7%. Unless noted, no stated cut-off is given here; in the data, active means inhibition above about 27%; inactive means the rest.

SMILES | Rv3671c protease | FBA Mtb inh | GDH-TPI counter-1 | Mtb UGM inh | Mtb bLac sens | FadD28 binding | Mtb FBA confirm | GDH-TPI counter-2 | others
O=C(COc1ccc2c3c(c(=O)oc2c1)CCCC3)NCCN1CCOCC1 | i | 48 | i | i | i | i | i | i
CCOc1ccc2nc(NCCCNS(=O)(=O)c3ccc(F)cc3)c(C#N)cc2c1 | i | 39.9 | i | i | i | i | i | i
Cc1ccc(C(=O)N/N=C/C2=Cc3ccccc3OC2C)cc1 (stereo unspecified) | i | i | i | i | i | i | nt | nt
O=C(CSc1nnc(-c2ccccn2)n1Cc1ccccc1)N1CCCC1 | i | 84.0 | i | i | i | i | 101.3 | 68.4
CCc1cc(=O)oc2c(C)c(OCC(=O)NC3CC(C)(C)NC(C)(C)C3)ccc12 | i | 37 | i | i | i | i | 139 | 124
CCCCC(=O)Nc1ccc2c(c1)nc1n2CCN(CCOC)C1 | nt | 51 | i | nt | nt | i | i | 12
Nc1nc(N2CCOCC2)nc2ccccc12 | i | 75.1 | i | i | i | i | i | i
Cc1ccccc1-c1nnc(-c2cccs2)o1 | i | 29.4 | i | i | i | i | 165.1 | 128.3
Cc1cnc(C)c(Nc2nc(C(N)c3ccccc3)cs2)n1 (stereo unspecified) | nt | i | i | nt | nt | i | nt | nt
CC(=O)c1cc(Cl)ccc1OCC(=O)Nc1cccc(S(=O)(=O)N2CCCC2)c1 | i | i | i | nt | i | i | nt | nt
CC1(C)CC(NC(=O)C2CCC(=O)N(C3CC3)C2)CC(C)(C)C1 (stereo unspecified) | i | i | i | i | i | i | nt | nt
Cc1c(C(=O)NCc2ccc3c(c2)OCCO3)sc(=O)n1Cc1ccccc1F | nt | i | i | nt | nt | i | nt | nt
c1csc(C2Nc3ccccc3-c3nc4ccccc4n32)c1 (stereo unspecified) | i | 58 | i | i | ? | i | 138 | 97
N#CCSc1n[nH]c2nc3c(c(=O)n12)C1(CCCC1)Cc1ccccc1-3 | i | 66 | i | i | i | i | 115 | 83
Cc1ccc(-n2ncc3c2CCCC3NC(=O)CCc2c(C)noc2C)cc1C (stereo unspecified) | i | 36 | i | i | i | i | + | +
Cc1cccc(-c2nnc(NC(=O)c3ccc(N4C(=O)CCC4=O)cc3)s2)c1 | i | i | i | i | i | i | nt | nt
CCCCn1c(-c2cccc(Br)c2)nc2cc3[nH]c(=O)c(C(C)C)nc3cc21 | i | 34.0 | i | i | i | i | i | i
COc1cc(C)ccc1OCc1cc(C(=O)N2CCCCCCC2)no1 | i | i | i | i | i | i | nt | nt
CC(=O)Oc1ccc(-c2nc3ccccc3c(=O)o2)cc1 | i | i | i | i | i | i | nt | nt
O=C(Nc1cccc2ccccc12)N1CCN(c2ccc(F)cc2)CC1 | i | 30 | i | i | i | i | 54 | 55
Cc1cccc(N2CC(C(=O)NC3CCCCCC3)CC2=O)c1C (stereo unspecified) | i | i | i | i | i | i | nt | nt
CCCCc1cc(=O)oc2cc(C)cc(OCC(=O)NCc3ccccn3)c12 | i | 64 | i | i | i | i | 47 | 39
O=C(Nc1ccc2c(c1)OCCO2)c1cccs1 | i | 38.1 | i | i | i | i | i | i | GDH-TPI DR=i
CCc1noc(C)c1C(=O)NNC(=O)COc1ccc(C)c(C)c1 | i | i | i | i | i | i | nt | nt
O=[N+]([O-])c1ccc(O)c(Nc2c([N+](=O)[O-])ccc3nonc23)c1 | i | i | i | i | i | i | nt | nt
SMILES | Rv3671c protease | FBA Mtb inh | GDH-TPI counter-1 | Mtb UGM inh | Mtb bLac sens | FadD28 binding | Mtb FBA confirm | GDH-TPI counter-2 | others
COc1cccc(CNC(=S)Nc2ccc3c(c2)c(=O)n(C)n3Cc2ccc(F)cc2)c1 | nt | 29 | i | nt | nt | i | 130 | 94
Cc1ccc(CN(CC(=O)NCCc2ccccc2)C(=O)c2csnn2)cc1 | i | i | i | i | i | i | nt | nt
COc1ccc(COc2cc(-c3cccc(OC)c3)nc3ccc(NC(=O)C(C)C)cc23)cc1 | i | 42.9 | i | i | i | i | 87.3 | 71.1
O=C(Nc1cccc2ccccc12)N1CCOCC1 | i | 45 | i | i | i | i | 122 | 88
COc1cc(/C=N/NC(=O)c2cccc(S(=O)(=O)N3CCOCC3)c2)cc(OC)c1O | i | i | i | i | i | i | nt | nt
CC1(C(=O)Nc2ccc3c(c2)OCCO3)CCN1C(=O)Cc1ccc(-c2ccccc2)cc1 (stereo unspecified) | nt | i | i | nt | nt | i | nt | nt
O=c1oc2cc(OCc3nn[nH]n3)ccc2c2c1CCCC2 | i | 89 | i | i | i | i | i | i
COc1ccc(-c2cc(-c3cccnc3)c(C#N)c(N)n2)cc1 | i | 71.4 | i | i | i | i | 134.7 | 105.7
CCCOc1ccc(-c2cn3ccccc3n2)cc1 | i | 30.2 | i | i | i | i | 54.8 | 37.6
CCOC(=O)C(C)Oc1cc(C)cc2oc(=O)c3c(c12)CCCC3 (stereo unspecified) | i | 75.3 | i | nt | i | i | 65.3 | 61.5
O=C(NCCc1cn[nH]c1)c1ccc2oc(CCc3ccccc3)nc2c1 | nt | i | i | nt | nt | i | nt | nt
CN1CCN(C(=O)Nc2cccc3ccccc23)CC1 | i | 40 | i | i | i | i | i | i
CCOc1ccc2[nH]c3c(NCCc4ccc(OC)c(OC)c4)ncnc3c2c1 | i | 31.8 | i | i | i | i | 181.1 | 146.7
COCCCNC(=O)/C(C#N)=C/c1c(N2CCN(C)CC2)nc2c(C)cccn2c1=O | i | 91.9 | i | i | i | i | 55.6 | 43.7
CC(=O)Nc1cccc(C(=O)N/N=C/c2cccnc2)c1 | i | i | i | i | i | i | nt | nt
CN(C)CCCNC(=S)NCCNc1nc2cc3c(cc2cc1C#N)OCO3 | i | 70 | i | i | i | i | 65 | 47
Cc1ccc(C(C(=O)NCC2CCCO2)N(C(=O)c2snc(C(N)=O)c2N)c2ccccc2)o1 (stereo unspecified) | i | i | i | i | i | nt | nt | nt
Cc1ccc(S(=O)(=O)N2C[C@H]3N(C(=O)OC(C)C)N(C(=O)OC(C)C)C[C@H](OC(=O)NCc4ccco4)[C@@]3(O)C2)cc1 | nt | i | i | nt | nt | i | nt | nt
CCN1CCN(c2ccc(S(=O)(=O)N3CCCCC3)cc2NC(=O)c2ccc([N+](=O)[O-])s2)CC1 | i | i | i | i | i | i | nt | nt
